Source: PMC4336329 (PLoS ONE, 2015)
The whole screen tested about 310,000 compounds, of which about 14,000 (4.5%) showed an effect of 50% or more. The effect is printed as a negative number. The list comes from a sample in which strong results are over-represented; it also holds similar structures and randomly drawn compounds.

Target: human ether-à-go-go-related gene (hERG) potassium channel (human, UniProt Q12809)
Assay: primary screen, population patch clamp on CHO cells stably expressing hERG; higher = less effect of the substance
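Note: peak tail current of the secondary pulse compared with the same well before compound.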

Sequence of human ether-à-go-go-related gene (hERG) potassium channel (Q12809 whole entry, looked up): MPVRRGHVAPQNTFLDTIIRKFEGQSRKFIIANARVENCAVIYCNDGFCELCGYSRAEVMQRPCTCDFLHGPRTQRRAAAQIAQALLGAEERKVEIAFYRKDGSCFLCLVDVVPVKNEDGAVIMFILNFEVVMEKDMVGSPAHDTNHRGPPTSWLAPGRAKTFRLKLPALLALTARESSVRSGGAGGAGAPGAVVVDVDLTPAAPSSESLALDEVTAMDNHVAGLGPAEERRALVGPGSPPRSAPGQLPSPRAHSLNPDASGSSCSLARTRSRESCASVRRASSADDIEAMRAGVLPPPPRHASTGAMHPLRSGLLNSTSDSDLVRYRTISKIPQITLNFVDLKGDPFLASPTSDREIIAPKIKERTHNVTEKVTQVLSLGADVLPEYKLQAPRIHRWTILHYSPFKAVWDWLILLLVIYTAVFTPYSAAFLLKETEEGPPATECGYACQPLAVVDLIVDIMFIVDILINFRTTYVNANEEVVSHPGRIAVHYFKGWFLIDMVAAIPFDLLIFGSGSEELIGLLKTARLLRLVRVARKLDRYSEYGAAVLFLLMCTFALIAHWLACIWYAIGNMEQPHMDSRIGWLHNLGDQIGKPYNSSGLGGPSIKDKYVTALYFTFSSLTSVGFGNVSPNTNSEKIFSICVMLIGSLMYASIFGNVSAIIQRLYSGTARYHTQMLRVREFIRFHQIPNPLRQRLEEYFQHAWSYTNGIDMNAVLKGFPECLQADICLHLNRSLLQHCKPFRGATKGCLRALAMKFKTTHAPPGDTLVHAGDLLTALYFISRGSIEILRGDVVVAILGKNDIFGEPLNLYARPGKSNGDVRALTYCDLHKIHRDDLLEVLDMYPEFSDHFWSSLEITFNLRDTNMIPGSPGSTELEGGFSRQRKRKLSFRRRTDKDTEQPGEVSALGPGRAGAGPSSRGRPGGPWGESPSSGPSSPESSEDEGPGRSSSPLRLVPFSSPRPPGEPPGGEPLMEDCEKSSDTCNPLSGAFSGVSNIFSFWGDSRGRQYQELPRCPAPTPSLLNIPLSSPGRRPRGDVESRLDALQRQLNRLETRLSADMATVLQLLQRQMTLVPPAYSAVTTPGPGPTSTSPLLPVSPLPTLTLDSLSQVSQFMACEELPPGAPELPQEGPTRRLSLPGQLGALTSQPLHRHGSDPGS

Row | Compound | hERG current change (%, negative = inhibition) at 10uM [%]
1 | Cc1c(NC(=O)C2CC(c3ccc(F)cc3)=NO2)c(=O)n(-c2ccccc2)n1C (stereo not shown) | -3.93
2 | O=C(c1cc(-c2ccccc2)nc2ccccc12)N1CCN(c2ccccc2O)CC1 | -10.9
3 | COc1ccc(S(=O)(=O)N2CCN(c3nc(-c4cccnc4)nc4ccccc34)CC2)cc1 | -39
4 | CSCCC(C)N1CCC(Oc2ccc(C(=O)N3CCCC3)cc2)CC1 (stereo not shown) | -31.3
5 | COc1ccc(CCN(C)C(=O)c2oc3ccccc3c2C)cc1OC | -0.562
6 | COc1ccc(COCC(O)CN2CCOCC2)cc1OC.Cl (stereo not shown) | 20.8
7 | COc1cc([C@@H]2c3cc4c(cc3[C@@H](O)[C@H]3COC(=O)[C@H]23)OCO4)cc(OC)c1O[Si](C)(C)C(C)(C)C | 17.8
8 | O=C(CCCOc1ccc(Cl)cc1Cl)N1CCc2ccccc2C1 | 12
9 | Cn1c(CN2CCOCC2)nc2cc(NC(=O)c3ccc(F)cc3)ccc21 | -12.5
10 | CC1(C)CC2CN(C(=O)Cc3ccccc3)C(C)(C2)C1 (stereo not shown) | 0.0688
11 | O=C(c1ccco1)N1CCN(C(=S)Nc2ccc(F)c(Cl)c2)CC1 | -71.9
12 | CC(C)Oc1cccc(C(=O)C2CCCN(Cc3cccn3-c3cccnc3)C2)c1 (stereo not shown) | -27.7
13 | COc1ccc(C2=C(Nc3ccc(C)cc3)c3ccccc3C2=O)cc1 | 3.57
14 | O=C(CCCn1c(SCc2cccc(F)c2)nc2ccccc2c1=O)NCC1CCCO1 (stereo not shown) | 8.35
15 | COc1ccccc1N1CCN(C(=O)c2cn(-c3ccccc3)nc2-c2cccnc2)CC1 | -50.2
16 | c1ccc(N2CCN(c3nc(-c4cccs4)nc4ccccc34)CC2)cc1 | -8.84
17 | O=C(Cc1cc(=O)[nH][nH]1)N/N=C/C=C/c1ccccc1 | 8.93
18 | CC(=O)N(CCC(Cc1ccccc1)c1ccc2c(c1)OCO2)Cc1ccccc1F (stereo not shown) | 7.53
19 | COc1cccc(NC(=O)CCN2C(=O)c3ccccc3Sc3ncccc32)c1 | 12.7
20 | COc1cc(CN2CCCC(CO)(Cc3ccccc3C)C2)cc2c1OCO2 (stereo not shown) | -27.9
21 | COc1ccc(Cc2nnc(SCC(=O)N3CCCC3)o2)cc1 | 2.54
22 | Cc1c(CN2CCCC(C(=O)c3cccc(OC(C)C)c3)C2)c(=O)n(-c2ccccc2)n1C (stereo not shown) | -57.2
23 | CCOC(=O)C(C)On1c(-n2nc(C)cc2C)nc2ccccc2c1=O (stereo not shown) | 9.29

Row | Compound | hERG current change (%, negative = inhibition) at 10uM [%]
24 | O=C(CCCNS(=O)(=O)c1cccc2nsnc12)N1CCCCC1 | 10.7
25 | O=C(O)c1cc(=O)c2cc(Cl)ccc2o1 | 17.3
26 | Cc1cc2c(cc1S(=O)(=O)NCCc1ccc(Cl)cc1)OCC(=O)N2 | -21.3
27 | COc1ccc(C(CC(=O)N2CCCC(C)C2)c2c(OC)cc(OC)c3c(-c4ccccc4)cc(=O)oc23)cc1 (stereo not shown) | 8.57
28 | Cc1ccc(C(NC(=O)c2ccccc2S(C)(=O)=O)c2ccccc2)cc1 (stereo not shown) | -30.3
29 | CCOc1ccc(Cl)cc1CNCCCSc1nc(C)cc(C)n1.Cl | -59.6
30 | COc1ccccc1N(CC(=O)NCCSc1ccc(Cl)cc1)S(C)(=O)=O | -6.87
31 | Cc1cc(C)n(-c2nnc(C)n2NC(=O)c2cccc(Cl)c2)n1 | 11.1
32 | O=C(CN1CCN(S(=O)(=O)c2ccc(Br)cc2)CC1)N/N=C/c1cccs1 | -58.4
33 | Cc1cc(C(=O)N2CCN(C(=O)c3ccco3)CC2)ccc1[N+](=O)[O-] | -64.7
34 | O=C(Nc1ccccc1)C1CC(=O)n2ncnc2N1 (stereo not shown) | 6.48
35 | O=C(N/C(=C\c1ccc(Br)cc1)C(=O)N1CCOCC1)c1ccc(Br)o1 | -67.1
36 | CNC(=O)c1c(NC(=O)c2ccc(S(=O)(=O)N3CC(C)OC(C)C3)cc2)sc2c1CCN(C(C)C)C2 (stereo not shown) | -26.9
37 | COc1ccccc1N1C(=O)c2cccc3c(N(C)CCO)ccc(c23)C1=O | 5.75
38 | CC1CCN(S(=O)(=O)c2cc(F)ccc2CN2C(=O)c3cccnc3C2=O)CC1 | -60.4
39 | Cc1ccc(F)cc1NC(=O)c1sc2ncn(CC(=O)N3CCN(c4ccccn4)CC3)c(=O)c2c1C | -5.06
40 | CCOc1ccc(-c2cnc3n2CCCCC3)cc1 | -63.3
41 | Cc1ccc(NC(=O)Cn2c(=O)n(CCC(=O)NC3CCN(Cc4ccccc4)CC3)c(=O)c3ccccc32)cc1 | -1.53
42 | Cc1ccc(Cn2ncc3c(N4CCN(c5ccc(C)cc5)CC4)ncnc32)cc1 | 8.18
43 | CCN(c1ccccc1)S(=O)(=O)c1ccc(C(=O)Oc2ccc(C(C)=O)cc2)cc1 | 8.41
44 | Cc1ccccc1N(C(=O)CNC(=O)c1ccco1)C(C(=O)NC1CCCCC1)c1cccnc1 (stereo not shown) | 14.3
45 | CCOc1ccc(NC(=O)CN2CCC(n3cnc4cc(F)ccc43)CC2)cc1 | -74.3
46 | Cc1ccc2ncnc(Oc3ncccc3NC(=O)C(C)(C)C)c2c1 | 13.8
